Avidin fluor = avidin bead compound fluorescence profile; Avidin beads, compound fluorescence 488/530 nm, flow cytometry; hits give high values; actives 0.38% (n = 220,000); fluorescence (KMESF) at 10 µM; AID 1775; in the data active = fluorescence above about 47
RGS16-Gao = regulators of human RGS16-Galphao interaction; bead-based flow cytometry RGS16-Galphao binding, fluorescence; actives lie on both sides; actives 0.38% (n = 220,000); O15492+P09471; AID 1441; binding response (% of control), % at 10 µM; call rule not given here;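 note: Galphao activated by GDP with aluminum fluoride before binding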
Target sequence (O15492 whole entry, looked up): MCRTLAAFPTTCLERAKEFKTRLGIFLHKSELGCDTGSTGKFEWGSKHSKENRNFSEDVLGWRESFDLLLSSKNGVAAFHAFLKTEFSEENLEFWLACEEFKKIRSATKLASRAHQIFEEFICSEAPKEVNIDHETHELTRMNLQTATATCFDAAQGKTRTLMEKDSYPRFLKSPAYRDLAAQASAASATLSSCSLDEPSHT
Target sequence (P09471 whole entry, looked up): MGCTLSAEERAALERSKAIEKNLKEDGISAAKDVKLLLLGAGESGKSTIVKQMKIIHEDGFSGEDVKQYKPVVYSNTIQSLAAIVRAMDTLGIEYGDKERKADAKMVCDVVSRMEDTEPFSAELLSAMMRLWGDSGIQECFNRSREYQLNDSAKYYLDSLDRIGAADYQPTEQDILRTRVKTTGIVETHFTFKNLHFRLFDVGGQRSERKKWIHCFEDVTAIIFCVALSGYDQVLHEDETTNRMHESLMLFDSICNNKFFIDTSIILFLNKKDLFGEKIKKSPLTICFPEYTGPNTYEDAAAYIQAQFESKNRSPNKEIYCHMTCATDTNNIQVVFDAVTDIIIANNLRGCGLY
RGS8-Gao = regulators of human RGS8-Galphao interaction; multiplexed bead flow cytometry, RGS8-Galphao binding; actives lie on both sides; actives 0.34% (n = 220,000); response (percent of control binding), % at 10 µM; P09471; in the data active = response below about 60% or above about 140%; inactive = in between;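 note: Galphao activated as the GDP aluminium fluoride complex binding bead-coupled RGS8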
GSH fluor = GSH bead compound fluorescence profile; fluorescence (KMESF) at 10 µM; AID 1776; GSH beads flow cytometry, compound fluorescence 488/530 nm; hits give high values; actives 0.25% (n = 190,000); in the data active = fluorescence above about 89;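 note: glutathione beads carrying GST-tagged Bcl family fusion proteins plus one bare bead set; values are compound well signal with DMSO vehicle wells as background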
RGS7-Gao = regulators of human RGS7-Galphao interaction | binding response (% of control), % at 10 µM | actives 0.35% (n = 220,000) | Multiplexed bead flow cytometry, RGS7-Galphao binding; actives lie on both sides; in the data active = binding response below about 49% or above about 150%; inconclusive = no clear call, values can overlap the other calls; inactive = in between;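 note: fluorescent Galphao held in activated GDP-AlF4 state binding bead-coupled RGS7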
RGS4-Gao reg = human RGS4-Galphao interaction regulation; P09471; Multiplexed bead flow cytometry, RGS4-Galphao binding; actives lie on both sides; binding response (% of control), % at 10 µM; actives 0.33% (n = 220,000); AID 1415; in the data active = binding response below about 49% or above about 150%; inactive = in between;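 note: fluorescent Galphao activated with aluminum fluoride binding bead-coupled RGS4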
Active calls of the source: *. The list is not random: actives were taken first. Their share in the collection is about 1.2%.

How did CC(C)(C)c1nc(NCc2ccc3c(c2)OCO3)c2nnn(Cc3ccccc3Cl)c2n1 do in these assays?
Avidin fluor: 4; RGS16-Gao: 104; RGS8-Gao: 100; GSH fluor: 141*; RGS7-Gao: 102; RGS4-Gao reg: 101

How did CC(C)OC1CCCC(O)C1CC(=O)O (stereo unspecified) do in these assays?
Avidin fluor: 3; RGS16-Gao: 100; RGS8-Gao: 101; RGS7-Gao: inconclusive; RGS4-Gao reg: 100

Results for CCCCCn1c(=O)c(C(=O)Nc2nc(CC(=O)OCC)cs2)c(O)c2ccccc21 ?
Avidin fluor: 22; RGS16-Gao: 103; RGS8-Gao: 103; GSH fluor: 96*; RGS7-Gao: 102; RGS4-Gao reg: 101

Results for O=c1[nH]c(=O)n(Cc2ccco2)c(O)c1C=NC1CCN(Cc2ccccc2)CC1 ?
Avidin fluor: 7; RGS16-Gao: 104; RGS8-Gao: 102; RGS7-Gao: inconclusive; RGS4-Gao reg: 104

How did CCOP(=O)(OCC)C(O)c1ccccc1 (stereo unspecified) do in these assays?
Avidin fluor: 4; RGS16-Gao: 101; RGS8-Gao: 104; RGS7-Gao: inconclusive; RGS4-Gao reg: 108

How did O=c1c2ccccc2nc(-c2ccco2)n1-c1ccccc1 do in these assays?
Avidin fluor: 12; RGS16-Gao: 113; RGS8-Gao: 106; GSH fluor: 125*; RGS7-Gao: 109; RGS4-Gao reg: 118

What do the screens show for `O=c1[nH]c(=O)n(C2CCCCC2)c(O)c1C1NCCc2ccccc21` (stereo unspecified)?
Avidin fluor: 6; RGS16-Gao: 100; RGS8-Gao: 103; GSH fluor: 261*; RGS7-Gao: 102; RGS4-Gao reg: 106

What do the screens show for `CCOP(=S)(NN(Cc1ccccc1)C(=O)c1ccccc1)OCC`?
Avidin fluor: 7; RGS16-Gao: 59; RGS8-Gao: 96; GSH fluor: 10; RGS7-Gao: 93; RGS4-Gao reg: 100

What do the screens show for `CCCCn1c(O)c(/C=C/C=Nc2ccccc2)c(=O)[nH]c1=O`?
Avidin fluor: 24; RGS16-Gao: 106; RGS8-Gao: 104; GSH fluor: 11; RGS7-Gao: 100; RGS4-Gao reg: 104

What do the screens show for `O=C1C2CCCN2C(c2cccnc2)N1c1nccs1` (stereo unspecified)?
Avidin fluor: 10; RGS16-Gao: 57; RGS8-Gao: 87; GSH fluor: 29; RGS7-Gao: 94; RGS4-Gao reg: 95

How did Cc1ccc(C(=O)N[C@@H](C)CN2C3=NC[C@H](Cc4ccccc4)N3C[C@H]2Cc2ccc(O)cc2)cc1Br do in these assays?
Avidin fluor: 7; RGS16-Gao: 77; RGS8-Gao: 91; RGS7-Gao: inconclusive; RGS4-Gao reg: 73

Results for CC(=O)Nc1nnc(CCN(CCc2nnc(NC(C)=O)s2)[N+](=O)[O-])s1 ?
Avidin fluor: 7; RGS16-Gao: 102; RGS8-Gao: 100; RGS7-Gao: inconclusive; RGS4-Gao reg: 102

Results for O=c1[nH]c(=O)n(CCC2=CCCCC2)c(O)c1C=Nc1cccc(F)c1 ?
Avidin fluor: 57*; RGS16-Gao: 97; RGS8-Gao: 102; GSH fluor: 12; RGS7-Gao: 113; RGS4-Gao reg: 100

What do the screens show for `CCOP(=O)(OCC)C(O)c1cccnc1` (stereo unspecified)?
Avidin fluor: 81*; RGS16-Gao: 113; RGS8-Gao: 109; RGS7-Gao: inconclusive; RGS4-Gao reg: 132

How did CCc1ccccc1NC(=O)CNCc1ccccc1 do in these assays?
Avidin fluor: 11; RGS16-Gao: 105; RGS8-Gao: 102; GSH fluor: 20; RGS7-Gao: 101; RGS4-Gao reg: 99

How did O=P(O)(O)C#Cc1ccccc1 do in these assays?
Avidin fluor: 9; RGS16-Gao: 95; RGS8-Gao: 97; GSH fluor: 261*; RGS7-Gao: 97; RGS4-Gao reg: 98

Results for CN1C(=O)CN=C(c2ccccc2)c2cc([N+](=O)[O-])ccc21 ?
Avidin fluor: 7; RGS16-Gao: 99; RGS8-Gao: 98; GSH fluor: 67; RGS7-Gao: 101; RGS4-Gao reg: 99

How did O=C1NC(=O)C2(Cc3ccccc3N3CCCC32)C(=O)N1 (stereo unspecified) do in these assays?
Avidin fluor: 8; RGS16-Gao: 87; RGS8-Gao: 95; GSH fluor: 32; RGS7-Gao: 100; RGS4-Gao reg: 101

What do the screens show for `O=C1NC(=O)C(CCc2ccncc2)(Cc2ccc(OCc3ccccc3)cc2)C(=O)N1`?
Avidin fluor: 4; RGS16-Gao: 92; RGS8-Gao: 94; RGS7-Gao: inconclusive; RGS4-Gao reg: 89

How did NNc1n[nH]c(=S)n1N do in these assays?
Avidin fluor: 88*; RGS16-Gao: 144; RGS8-Gao: 104; RGS7-Gao: inconclusive; RGS4-Gao reg: 144

Results for O=C1NC(=O)C2(Cc3ccccc3N3CCCC32)C(=O)N1c1ccccc1 (stereo unspecified) ?
Avidin fluor: 54*; RGS16-Gao: 100; RGS8-Gao: 99; GSH fluor: 23; RGS7-Gao: 111; RGS4-Gao reg: 99

What do the screens show for `COc1cc(NC(=O)CN2C3CCC2CC(O)(c2cccnc2)C3)cc(OC)c1` (stereo unspecified)?
Avidin fluor: 49*; RGS16-Gao: 100; RGS8-Gao: 100; GSH fluor: 11; RGS7-Gao: 113; RGS4-Gao reg: 104

Results for CC1Oc2cc3c(-c4c(O)cc(O)c5c(O)c6c(cc45)OC(C)C(C)C6=O)c(O)cc(O)c3c(O)c2C(=O)C1C (stereo unspecified) ?
Avidin fluor: 0; RGS16-Gao: 15*; RGS8-Gao: 36*; RGS7-Gao: inconclusive; RGS4-Gao reg: 14*

Results for Cn1c(O)c(/C=C2/C=CC=N2)c(=O)[nH]c1=O ?
Avidin fluor: 3; RGS16-Gao: 100; RGS8-Gao: 100; RGS7-Gao: inconclusive; RGS4-Gao reg: 106

Results for O=C(Cn1cc(C(=O)c2ccccc2)c2ccccc21)NCc1ccco1 ?
Avidin fluor: 50*; RGS16-Gao: 111; RGS8-Gao: 105; GSH fluor: 20; RGS7-Gao: 108; RGS4-Gao reg: 103

Results for Cc1n[nH]c(C)c1CCN ?
Avidin fluor: 59*; RGS16-Gao: 105; RGS8-Gao: 102; GSH fluor: 16; RGS7-Gao: 102; RGS4-Gao reg: 104
